Rows were chosen to be rich in hits. Some 3% of all compounds tested hit in one or more screens of this group.
KDM5B inh: KDM5B demethylase inhibition; hit rate 2.6% among 220,000; AID 1347165; Potency, µM (titrated, usually from 57.7 µM), usual class: inhibitors; Q9UGL1; KDM5B demethylase, FDH-coupled NADH fluorescence (FDH is formaldehyde dehydrogenase); further: potency means the concentration at half of the fitted maximal effect; 0% is about no effect; nearly all actives have a fitted effect of over 70% in size
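Inhibition is measured as reduced NADH fluorescence generation from FDH coupling to formaldehyde release. Truncated KDM5BΔAP at 200 nM final acts on H3K4me3 peptide (12.5 µM in substrate mix) in pH 7.5 HEPES buffer with Tween-20, 30 min, room temperature.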
HEK293 viab: reduces viability of HEK-293 SNCA reporter cells | HEK-293-SNCA-luc viability, GF-AFC fluorescence, 24 h | Potency, µM (series often up to 57.1 µM), inactives show at the highest dose activity change, negative = cytotoxicity, hits mostly cytotoxic | hit rate 0.12% among 150,000 | AID 1671193;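 further: potency means the concentration at half of the fitted maximal effect; 0% = DMSO-treated cells and -100% = medium-only wells without cells; nearly all actives have a fitted effect of over 30% in size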
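Cytotoxicity counterscreen: after 24 h compound treatment of genome-edited SNCA-luciferase HEK-293 cells, live-cell protease substrate GF-AFC read by fluorescence after 30 min; activity scaled between DMSO (0%) and medium-only (-100%), curves Hill-fitted.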
IP6K1 inh: blocks human inositol hexakisphosphate kinase 1. Q92551. IP6K1 kinase, ADP-Glo luminescence, 2 h; active compounds read low. activity change, % (series mostly up to about 58 µM). hit rate 0.81% among 140,000. AID 1645851; in the data active means activity change below about -25%; further: on the % scale 0 is the no-effect control and ±100 the full control effect
Target sequence (Q92551 whole entry, looked up): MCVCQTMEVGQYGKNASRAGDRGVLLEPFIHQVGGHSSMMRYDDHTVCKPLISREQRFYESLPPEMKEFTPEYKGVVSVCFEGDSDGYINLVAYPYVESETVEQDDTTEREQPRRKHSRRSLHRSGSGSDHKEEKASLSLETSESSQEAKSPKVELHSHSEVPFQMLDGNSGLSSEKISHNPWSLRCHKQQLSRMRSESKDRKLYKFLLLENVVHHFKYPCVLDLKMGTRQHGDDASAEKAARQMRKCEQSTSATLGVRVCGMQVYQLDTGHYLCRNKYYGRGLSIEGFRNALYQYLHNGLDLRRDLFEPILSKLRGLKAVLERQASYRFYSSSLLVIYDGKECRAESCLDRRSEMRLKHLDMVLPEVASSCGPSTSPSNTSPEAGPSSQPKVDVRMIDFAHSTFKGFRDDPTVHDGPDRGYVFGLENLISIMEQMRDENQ
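ADP-Glo luminescence measures ADP made by human IP6K1 during a 2 h RT reaction with ATP/IP6 (mix at 1.3 mM/130 uM); top library doses 57.5 and 19.1 uM final.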
SNCA expr inhib: inhibitors of alpha-synuclein (SNCA) gene expression; HEK-293 SNCA-luciferase knock-in, luminescence, 24 h; Potency, µM (titrated, usually from 57.2 µM), without a hit: at the highest dose activity change, negative = inhibition, hits mostly inhibitors; hit rate 0.17% among 140,000; AID 1671194;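 further: potency means the concentration at half of the fitted maximal effect; plate controls were DMSO cells for no effect and cell-free wells for full effect; nearly all actives have a fitted effect of over 45% in size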
* hit, by the source's call; i = inactive; ? = inconclusive; · = no result given; [ ] = remark or other dose. Unless noted, the call rests on the fitted dose curve; in most records, active means well fitted curve in the direction sought with a large enough effect; inconclusive means small, poorly fitted or top-dose-only effect, or another doubt; inactive means no such curve, though single readings can be large; an effect the other way counts as inactive or inconclusive.

SMILES | KDM5B inh | HEK293 viab | IP6K1 inh | SNCA expr inhib
CC1(CCCCN2CCOCC2)COc2ccc(C(=O)NCc3ccco3)cc2N1 (stereo unspecified) | 35.5µM* | 5.8%[87.6 µM] | 1.5 | 4.3%[87.6 µM]
Cc1cccc2ncc(C(=O)N3CC[C@H](CO)[C@@H](O)C3)c(=O)n12 | 22.4µM* | 9.1% | 7.5 | 12.9%
Cc1ccc(CNC(=O)c2cc(NC(=O)C(C)C)cc3nc(C)ccc23)cc1 | ? | 8.1% | 11.7 | 3.1%
COc1ccccc1-c1cccc(CN2CCC(NC(=O)Nc3ccc(C)c(F)c3)CC2)c1 | · | -24.5% | 15.9 | -27.1%
CCOc1ccc(NC(=O)c2nc(S(=O)(=O)Cc3ccc(C)cc3)ncc2Cl)cc1 | i | · | · | ·
O=C(O)CN1CCN(Cc2ccc(OCCc3ccccc3)cc2)CC1=O | 25.1µM* | -2.7% | 10.2 | 4.3%
Cn1ncc2c(C(=O)CCc3ccc(F)cc3)cc(-c3ccc(Cl)cc3Cl)nc21 | · | -14.9% | -6.2 | -10.8%
O=C(Cn1cc(SCc2cccc(F)c2)c2ccccc21)N1CCOCC1 | ? | -22.6% | -1.4 | 99.6%
Cc1cccc(-c2ccc3c(c2)C(=O)N2CC[C@H](NC(=O)c4cccs4)C[C@H]2C(=O)N3)c1C | ? | -9.4% | 5.3 | -24.5%
COc1ccccc1-c1cccc(CN2CCC(NC(=O)c3ccc(F)cc3)CC2)c1 | · | -6.0% | 13.4 | -21.4%
O=C(NCc1ccccc1)c1ccccc1OC1CN(Cc2cccc(C(F)(F)F)c2)C1 | · | ? | 6.3 | ?
COc1cccc(-c2noc(CC3CCN(C(=O)c4ccc(OC)cc4C)CC3)n2)c1 | i | -19.4% | 3.8 | -18.7%
Cc1noc(C)c1-c1cc2c(cc(C)n2CCN(C)C)c(-c2ccccc2O)n1 | 31.6µM* | ? | -5.9 | -9.0%[87.6 µM]
O=C1c2cc(N3CCOCC3)nc(-c3cnc4[nH]ccc4c3)c2CN1CC(F)(F)F | 31.6µM* | -4.5%[87.6 µM] | 20.7 | -1.9%[87.6 µM]
COc1ccccc1-c1nc2cnccn2c1NCCC(=O)Nc1ccc2c(c1)OCO2 | 28.2µM* | ? | 0.9 | -1.1%
Cn1c(=O)c2ccnn2c2ccc(C(=O)NCCN3CCC(N4CCCCC4)CC3)cc21 | 28.2µM* | 2.2% | 0.9 | 15.8%
O=C(NCCc1ccccc1)C1CCCN(Cc2cccc(-c3ccsc3)c2)C1 (stereo unspecified) | · | · | -7.8 | ·
O=C(/C=C/c1ccc(-c2cc(Cl)ccc2Cl)o1)c1ccc(Cl)cc1 | i | · | · | ·
COc1nccnc1NC1CCN(C(=O)c2cccc(C)c2)CC1 | 31.6µM* | 0.7% | 17.6 | -9.2%
CCc1nc2nccc(-c3ccc(OC)c(OC)c3)n2n1 | 20µM* | 0.4% | -5.2 | 10.6%
COCC1CN(C)CC12CCN(Cc1cc(C)nn1C)CC2 (stereo unspecified) | i | -4.4% | -2.7 | -3.9%
COc1ccccc1Cn1c(=O)c(C(=O)NCc2ccc3c(c2)OCO3)nc2cccnc21 | · | -14.4% | 16.8 | 1.7%
Cc1nc(CN2CC3(CCN(C)C3)c3cc(C(=O)NCc4ccccc4)ccc32)cs1 (stereo unspecified) | 35.5µM* | -5.9%[87.6 µM] | 7.3 | 6.3%[87.6 µM]
Cn1nc(C2CCCC2)cc1NC(=O)c1ccc(C(F)(F)F)cc1 | · | ? | -4.4 | -11.1%[87.6 µM]
CC(C)NC(=O)c1ccnc(-c2ccccc2S(=O)(=O)NC(C)(C)C)c1 | i | -22.4% | -2.0 | -3.4%
SMILES | KDM5B inh | HEK293 viab | IP6K1 inh | SNCA expr inhib
CCOCC1(C)COc2ccc(C(=O)Nc3cccc(Cl)c3)cc2N1 (stereo unspecified) | ? | ? | 12.5 | -35.1%[87.6 µM]
Cc1noc(C)c1-c1cc(-c2ccc([S+](C)(=O)[O-])cc2)cn2cncc12 | 31.6µM* | 6.2%[87.6 µM] | -9.2 | 69.7%[87.6 µM]
Cc1cccc(-c2nc3ccc(C(=O)NC(C)C)cc3o2)n1 | · | -0.6% | -6.4 | ?
Cc1ccc(Cc2ccccc2C(=O)N2CCOC(C(F)(F)F)C2)cc1 (stereo unspecified) | i | 1.3% | -6.6 | -9.3%
Cn1cc(CC(=O)N2CCCc3ncc(C(=O)Nc4cccc(C(F)(F)F)c4)cc32)c2ccccc21 | 22.4µM* | -21.4% | 10.1 | 3.4%
COC(=O)[C@@H]1Cc2nc[nH]c2CN1Cc1ccc(C(=O)O)cc1 | 39.8µM* | -7.6%[87.6 µM] | 18.8 | 1.5%[87.6 µM]
COCCn1c(=O)c2c(n1Cc1ccccc1)CN(Cc1ccc(C(C)C)cc1)CC2 | ? | -21.5%[87.6 µM] | -0.3 | -14.5%[87.6 µM]
O=C1N[C@H](CC(=O)N2CCN(c3ccccn3)CC2)C(=O)Nc2ccccc21 | 28.2µM* | 10.4% | -1.9 | -10.6%
CCC(=O)N1CCN(c2nc3c(s2)CC(C(=O)NCc2ccc(C)o2)CC3)CC1 (stereo unspecified) | 25.1µM* | 12.8% | 4.6 | 3.7%
COc1ccc(-c2noc([C@@H]3CCCN3C(=O)Cc3ccc(C)cc3)n2)cc1 | i | -23.9% | 8.8 | -6.8%
COc1nccnc1NC1CCN(C(=O)NCc2ccc(F)cc2)CC1 | 28.2µM* | -0.2% | -4.1 | -15.8%
CCOC(=O)c1ccc(N2CCN(CC3=CC(C)(C)Oc4ccc(OC)cc43)CC2)cc1 | · | · | -0.9 | ·
CCc1nc2c(c(-c3ccc(O)cc3)n1)CN(C(=O)C1CCCC1)CC2 | · | 1.2% | 16.5 | -5.2%
COc1ccc(CCc2nc3nccc(-c4ccc(OC)cc4)n3n2)cc1 | 25.1µM* | 1.8% | -10.8 | 50.7%
O=C1COCCN1c1cc(-c2cccc(F)c2)cn2cncc12 | 35.5µM* | 0.2%[87.6 µM] | 12.4 | -9.8%[87.6 µM]
c1ccc(CCCNc2nccc(-c3ccccn3)n2)nc1 | 28.2µM* | -5.7% | 20.4 | 37.5%
CCn1c(CO)nnc1C1CC(NC(=O)c2oc3cc(OC)ccc3c2C)C1 (stereo unspecified) | 28.2µM* | 6.7% | 94.3 | 4.6%
N#Cc1ccc(OC(=O)c2cc(-c3ccc(Cl)cc3)on2)cc1 | i | 4.9% | 2.3 | -4.6%
COc1ccccc1Nc1ccnc(N2CCC(N[S+](=O)([O-])c3ccc(C)cc3)CC2)n1 | · | 2.0%[12.5 µM] | -1.4 | 7.6%
COc1ccc(F)c(F)c1C(=O)c1cnc(NC2CCN(S(C)(=O)=O)CC2)nc1N | · | ? | -4.2 | 13.6µM*
CCNc1ncc(C(=O)N(CCc2ccccc2)Cc2ccco2)cn1 | 28.2µM* | -1.6% | 4.0 | -22.8%
COc1ccc(F)cc1-c1ccc(CN2CCCCC2C(=O)NCCc2ccc(Cl)cc2)cc1 (stereo unspecified) | · | · | -4.8 | ·
COc1ccccc1C(=O)Nc1ccnn1C1CCN(c2cnccn2)CC1 | 28.2µM* | -13.1% | 3.1 | 4.8%
Cc1noc(C)c1-c1cnc(Nc2ccccc2)c2c1CCO2 | 35.5µM* | 9.6%[87.6 µM] | -7.1 | 47.2%[87.6 µM]
COc1ccccc1-c1nc2nccc(-c3ccc4c(c3)OCCCO4)n2n1 | 14.1µM* | -16.0% | -2.9 | 4.2%
Cc1nc(CN2CC3(CCN(C)C3)c3cc(C(=O)NCc4cccs4)ccc32)cs1 (stereo unspecified) | 35.5µM* | -7.0%[87.6 µM] | 6.4 | -5.5%[87.6 µM]
COc1nccnc1NC1CCN(S(=O)(=O)c2ccccc2)CC1 | 25.1µM* | -2.7% | 1.8 | -8.9%
COc1ccc2c(c1)CCN=C2C[C@H]1CN(C(=O)Nc2ccccc2)CC[C@H]1CC(=O)O | ? | 1.1%[87.6 µM] | 0.1 | 29.0%[87.6 µM]
Cc1ccc(-c2ccc3nnc(CNC(=O)Cc4ccccc4Cl)n3n2)cc1 | ? | 1.8% | -15.4 | ?
COc1ccc(-c2cnc(Nc3ccccc3)c3c2CCO3)cn1 | 39.8µM* | -9.9%[87.6 µM] | -14.3 | 96.4%[87.6 µM]

Screening data as filed in PubChem BioAssay.
